Ba CapD inh: Bacillus anthracis CapD inhibitors, primary screen, biochemical, fluorescence intensity | z-score (concentration not given with the values) | 140,000 compounds, 0.23% hits | CapD gamma-glutamyltranspeptidase (Bacillus anthracis Ames Ancestor) | purified CapD enzyme, fluorescence intensity read-out; stronger effect = lower value | AID 492967, 2010; in the data active = z-score mostly below about -2.9, no sharp cut-off; inactive = mostly above about -1.9
A number is an active result; - = inactive. The sample as a whole holds a higher share of hits than the screen did.

SMILES	Ba CapD inh
CCOc1cc2oc(=O)cc(C)c2cc1OCC	-
CC(=O)Oc1cncc(C(=O)O)c1	-
CCc1[nH]c(=S)[nH]c(=O)c1C#N	-6.5
COc1ccc(C2C(C(=O)N3CCCC3)CC(=O)N2c2ccc(OC)cc2)cc1 (stereo not drawn)	-
Cc1ccccc1CNC(=O)CCC(=O)N1CCSc2ncccc21	-
O=C1N(CN2CCN(c3ccccc3)CC2)c2ccccc2C12OCCCO2	-
Cc1ccc(C)n1-c1cccc(N)c1	-
Cc1ccc(C(=O)Nc2cccc(O)c2)cc1	-
c1ccc(-c2nnsc2-c2nc3ccccc3[nH]2)cc1	-
N/C(=N/S(=O)(=O)c1ccc(Cl)c(Cl)c1)c1cccnc1	-
CCCCC1(C)OC(=O)C(=Cc2ccc(OCC)c(OC)c2)C(=O)O1 (stereo not drawn)	-
Cc1cc(SCc2cccc(F)c2)c(Cl)cc1Cl	-
COC(=O)C1=CN(N(C(C)=O)C(C)=O)C(=O)CC1	-9.2
CCCCn1c(O)c(C#N)c(C)c(N=Nc2ccc(OC)cc2)c1=O	-
CC(=O)NS(=O)(=O)c1ccc(N=Cc2nc(-c3cccc4ccccc34)oc2O)cc1	-
O=C(CCSSCCC(=O)Nc1ccccc1)Nc1ccccc1	-
c1ccc(C2=Nc3ccccc3SC2c2nc3ccccc3[nH]2)cc1 (stereo not drawn)	-4.1
O=C1/C(=C\c2ccsc2)CC/C1=C/c1ccsc1	-
Nc1cc(CCCC(=O)O)sc1CCCC(=O)O	-10.3
CN(CCNc1nc(-c2ccccc2)no1)Cc1ccccc1	-
CC1CCCC(C)N1C(=O)COC(=O)c1ccccc1Oc1ccccc1 (stereo not drawn)	-
CCC(=S)/C=C1/Sc2ccc(Cl)cc2N1CC	-
N#Cc1c(Cl)cccc1Oc1ccc(S(=O)(=O)N2CCC(O)(Cc3ccccc3)CC2)cc1	-
Oc1c(Br)cc(Br)cc1CNc1ccccc1Cl	-
CN(C)c1ccc(/C=C2/SC(=S)N(CCCCC(C(=O)O)N3C(=O)/C(=C\c4ccc(N(C)C)cc4)SC3=S)C2=O)cc1 (stereo not drawn)	-
SMILES	Ba CapD inh
CN1CCN(Cc2ccc(O)c3ncccc23)CC1	-4.8
CCC(C(=O)O)N1C(=O)/C(=C/c2ccccc2)SC1=S (stereo not drawn)	-
CC(=O)N(c1ccc(N(C(C)=O)S(=O)(=O)c2cccs2)cc1)S(=O)(=O)c1cccs1	-
CC(=O)c1cnc2cc(C)nn2c1C	-
COc1ccc(N(CC(O)Cn2c3ccc(Cl)cc3c3cc(Cl)ccc32)S(=O)(=O)c2ccc(C)cc2)cc1 (stereo not drawn)	-
Oc1ccc(CN2CCOCC2)c2cccnc12	-
COc1cc2[nH]c(=S)nc(Nc3ccc(NC(C)=O)cc3)c2cc1OC	-
Oc1ccc2ccccc2c1CN1CCC(Cc2ccccc2)CC1	-
Cc1ccc(C)n1-c1sccc1C(=O)CC#N	-
C=CCn1c(O)c(C=Nc2ccccc2)sc1=S	-
O=C(O)c1cccc(N2CCCC2)c1	-
COc1ccc(C)cc1NC(=O)N1CCN(S(C)(=O)=O)CC1	-
COC(=O)c1c(C)nn(CCC#N)c1N	-
Cn1cccc1/C=C1\SC(=S)NC1=O	-4.31
Cc1ccc(C)n1-c1sccc1C(=O)O	-11.4
CS(=O)(=O)c1ccc(-n2cc(-c3ccccc3NS(=O)(=O)c3cccc(C(F)(F)F)c3)cn2)cc1	-
Cn1c2ccc(N=Cc3ccccc3O)cc2c2nc3ccccc3nc21	-
CC(C)OCc1cc(CN2CCN(C)CC2)c(O)c2ncccc12	-
COc1cc(OC)cc(C2SC(N)=C(C#N)C(N)=C2C#N)c1 (stereo not drawn)	-
O=C(CSCc1ccc(Cl)cc1)c1cc2ccccc2o1	-
COC(=O)CNc1c(-c2ccccc2)nc2ccccn12	-
CSCCC(C(=O)O)N1C(=O)/C(=C/c2ccc(O)cc2)SC1=S (stereo not drawn)	-4.04
CCCN1C/C(=C/c2ccsc2)C(=O)/C(=C/c2ccsc2)C1	-4.72
O=C(O)CCCCc1cccs1	-
CCOC(=O)CCc1c(CC(=O)OCC)c[nH]c1/C=N/O	-10
SMILES	Ba CapD inh
C=C1CC[C@@H](O)C/C1=C/C=C1\CCC[C@]2(C)[C@@H]([C@H](C)/C=C/[C@@H](C)C(C)C)CC[C@@H]12	-
CCOC(=O)c1cnc2cc(C)nn2c1C	-
CC(=O)Oc1cc(OC(C)=O)cc(C(=O)O)c1	-8.7
O=C(O)CCCc1ccc2c(c1)OCO2	-
O=C(O)c1ccc(NC(=O)C2CC(=O)N(CCc3ccccc3)C(=Nc3ccc(F)cc3)S2)cc1 (stereo not drawn)	-
CC(C)(C)C(=O)Nc1ccc2c(c1)OCCO2	-
CCOC(=O)c1c(C)oc2c1c1c(c3ccccc32)OCN(C2CC(C)(C)NC(C)(C)C2)C1	-
CC(=O)Nc1sccc1C(=O)O	-

Source: PubChem
